About 83,000 compounds went through this panel and 20% of them were active in at least one assay; those are over-represented in the sample as a whole.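 Method: cells in 96-well plates; compound added at one concentration; 48 h incubation; percent growth measured; values under 10 scored active.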 A number with no mark means an inactive call. The source made the active and inactive calls.
Legend:
Experiment in all cases: NCI-60 one-dose screen, 48 h (100 = growth as untreated, 0 = no growth, -100 = all killed)
SK-MEL-2 melanoma = conditions: 10 µM unless noted
EKVX NSCLC = conditions: 10 µM unless noted
SN12C renal = conditions: 10 µM unless noted
UO-31 renal = conditions: 10 µM unless noted
TK-10 renal = conditions: 10 µM unless noted
ACHN renal = conditions: 10 µM unless noted
CAKI-1 renal = conditions: 10 µM unless noted
A498 renal = conditions: 10 µM
HL-60(TB) leukemia = conditions: 10 µM unless noted
CCRF-CEM leukemia = conditions: 10 µM unless noted
MOLT-4 leukemia = conditions: 10 µM unless noted
SR leukemia = conditions: 10 µM unless noted
RPMI-8226 leukemia = conditions: 10 µM unless noted
OVCAR-8 ovarian = conditions: 10 µM unless noted
OVCAR-5 ovarian = conditions: 10 µM unless noted
OVCAR-4 ovarian = conditions: 10 µM unless noted
SK-OV-3 ovarian = conditions: 10 µM unless noted
IGROV1 ovarian = conditions: 10 µM unless noted
OVCAR-3 ovarian = conditions: 10 µM unless noted
HS 578T breast = conditions: 10 µM unless noted

| SMILES | growth (SK-MEL-2 melanoma) | growth (EKVX NSCLC) | growth (SN12C renal) | growth (UO-31 renal) | growth (TK-10 renal) | growth (ACHN renal) | growth (CAKI-1 renal) | growth (A498 renal) | growth (HL-60(TB) leukemia) | growth (CCRF-CEM leukemia) | growth (MOLT-4 leukemia) | growth (SR leukemia) | growth (RPMI-8226 leukemia) | growth (OVCAR-8 ovarian) | growth (OVCAR-5 ovarian) | growth (OVCAR-4 ovarian) | growth (SK-OV-3 ovarian) | growth (IGROV1 ovarian) | growth (OVCAR-3 ovarian) | growth (HS 578T breast) |
| --- | --- | --- | --- | --- | --- | --- | --- | --- | --- | --- | --- | --- | --- | --- | --- | --- | --- | --- | --- | --- |
| Cc1cnc(/C=C/C(=O)O)cc1-c1cc2c(cc1C)C(C)(C)CCC2(C)C | 74.4% | 46% | 90.5% | 68.4% | 113% | 81.7% | 79% | 105% | 63.3% | 85% | 85.5% | 66% | 50.4% | 89.5% | 104% | 85.4% | 84.4% | 94.4% | 57.8% | 69.9% |
| COc1cc2c(cc1OCCCCCn1c(-c3ccco3)nc3ccccc31)N=C[C@@H]1CCCN1C2=O | -43.9% (active) | 22.7% | 15.8% | -23.9% (active) | -1.37% (active) | 10.2% | 12% | -39.6% (active) | -27.4% (active) | 29.8% | 6.41% (active) | 0.702% (active) | 28% | 18.6% | 7.02% (active) | 11.2% | 42.3% | -59.8% (active) | 12.9% | 14.7% |
| COC(=O)[C@@H](C)C[C@H](Cc1ccccc1)NC(=O)c1csc([C@@H](C[C@H](C(C)C)N(C)C(=O)[C@@H](NC(=O)[C@H]2CCCCN2C)C2CC2)OC(C)=O)n1 | 5.26% (active) | 42.3% | 43.5% | 39% | 38.6% | 19.6% | 36.9% | 2.41% (active) | -26.3% (active) | 7.66% (active) | 15.3% | 2.03% (active) | 34.9% | 22.2% | 73% | 57.4% | 21.9% | 30.8% | -4.55% (active) | 35.7% |
| CC(C)COC(C[N+](=O)[O-])C(Cl)(Cl)Cl (stereo not given) | 115% | 97.2% | 105% | 97.2% | 105% | 107% | 102% | 84.6% | 93% | 113% | 103% | 94.7% | 116% | 101% | 109% | 101% | 106% | 103% | 115% | 119% |
| CN1C(=O)C23CC4(C56CC78SSC(CO)(C(=O)N7C5Nc5ccccc56)N(C)C8=O)c5ccccc5NC4N2C(=O)C1(CO)SS3 (stereo not given) | -84.6% (active) | -62.3% (active) | -100% (active) | -100% (active) | -90.2% (active) | -100% (active) | -98.7% (active) | -98.9% (active) | -63.1% (active) | -11.2% (active) | -62.2% (active) | -75.8% (active) | -25.8% (active) | -94.7% (active) | -77.7% (active) | -94.5% (active) | -98.6% (active) | -100% (active) | -97.8% (active) | -54.5% (active) |
| Fc1cccc(NCOOC2(OOCNc3cccc(F)c3)CCCCC2)c1 | 91.7% | 93.8% | 103% | -58.2% (active) | 90.8% | 95% | 52.3% | 92.4% | 88.3% | 84.1% | 97.6% | 31.5% | 99.6% | 96.8% | 96.2% | 98.5% | 103% | 40.1% | 99.3% | 104% |
| CC(C)=CCC[C@H](C(=O)O)[C@@H]1CC[C@]2(C)C3=C(CC[C@@]12C)[C@@]1(C)CC[C@H](O)C(C)(C)[C@@H]1CC3 | 91% | 95% | 102% | 89.8% | 93.8% | 101% | 75% | 104% | 85.1% | 109% | 88.6% | 91.8% | 88.8% | 96.4% | 96.8% | 103% | 96.7% | 103% | 107% | 99.9% |
| CSc1nc(Cl)cc(N2CC2)n1 | 120% | 106% | 104% | 114% | 107% | 109% | 98.3% | 122% | 96.6% | 77.6% | 108% | 109% | 73.8% | 101% | 111% | 114% | 115% | 123% | 117% | 110% |
| NC(=O)CNc1ccc([As]=[As]c2ccc(NCC(N)=O)cc2)cc1 (stereo not given) | 33.8% | 23.1% | 34% | 54.4% | 58.1% | 71.2% | 12.5% | 58.1% | 19.8% | 10.9% | 58.8% | 14% | 13.5% | 61.2% | 74.6% | 60.6% | 93.7% | 8.16% (active) | -41.5% (active) | 10.5% |
| CC(=O)O[C@H]1C(=O)[C@@]2(C)[C@H]([C@H](OC(=O)c3ccccc3)[C@]3(O)C[C@H](OC(=O)[C@H](OC(=O)OC[C@@H]4COC(C)(C)O4)[C@@H](NC(=O)c4ccccc4)c4ccccc4)C(C)=C1C3(C)C)[C@]1(OC(C)=O)CO[C@@H]1C[C@@H]2O | 24.3% | 29.1% | 27% | 34.1% | 26% | 36.2% | 27.4% | 13.4% | 4.01% (active) | 17.8% | 14.7% | 25.5% | 5.35% (active) | 16.5% | 6.96% (active) | 64.4% | 12.9% | 16.6% | 8.13% (active) | 2.33% (active) |
| CC[C@H](C)[C@H](NC(=O)[C@H]1CCCCN1C)C(=O)N(C)[C@H](C[C@@H](OC(C)=O)c1cccc(C(=O)N[C@@H](Cc2ccccc2)C[C@H](C)C(=O)O)n1)C(C)C | 36.3% | 59.6% | 28.1% | 44.7% | 29% | 32.3% | 13.7% | -2.46% (active) | -40% (active) | 16.8% | 17.8% | 18% | 22.7% | 17.7% | 52% | 34.7% | 8.71% (active) | 25.7% | -27.7% (active) | 28.1% |
| C/C(=C\c1cc(C(F)(F)F)nn1CCNC(=O)OC(C)(C)C)[C@@H]1C[C@@H]2O[C@]2(C)CCC[C@H](C)[C@H](O)[C@@H](C)C(=O)C(C)(C)[C@@H](O)CC(=O)O1 | 75.1% | 65% | 87% | 49.5% | 69.2% | 74.6% | 47.1% | 49.3% | 14.1% | 67.2% | 25.1% | 28.1% | 22.9% | 61.8% | 68.7% | 71.4% | 86.3% | 49.2% | 30.8% | 61.3% |
| COc1cc(/C=C/[N+](=O)[O-])c([N+](=O)[O-])cc1OC | -6.72% (active) | 65.9% | 22% | -49.5% (active) | -18.3% (active) | -46.4% (active) | -50% (active) | 109% | -7.54% (active) | 5.8% (active) | 7.83% (active) | 12.6% | 4.37% (active) | 17% | -3.45% (active) | 6.43% (active) | 103% | -15.6% (active) | -91.7% (active) | 11.8% |
| O=P(Oc1ccc(Cl)cc1)(N1CC1)N1CC1 | 102% | 101% | 86.7% | 61.1% | 104% | 25% | 5.92% (active) | 97.4% | 96% | 82.5% | 84.8% | 77.8% | 88.6% | 89.3% | 117% | 97.3% | 104% | 89.1% | 109% | 103% |
| Clc1ccc(CO/N=C(\Cn2ccnc2)c2ccc(Cl)cc2Cl)c(Cl)c1 | -48% (active) | 6.63% (active) | 2.12% (active) | -3% (active) | -1.82% (active) | 6.26% (active) | 1.17% (active) | -5.95% (active) | -23% (active) | -13.1% (active) | -4.84% (active) | -13.7% (active) | -3.32% (active) | 9.94% (active) | 15.8% | 20.7% | 101% | 6.54% (active) | -60.1% (active) | -4.93% (active) |

Source: PubChem BioAssay (NCI)
